Assay [1] in a line: NCI Yeast Anticancer Drug Screen. Data for the rad50 strain (AID 155).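 Also: 0% = growth of vehicle-only cultures of the same strain.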 The following applies: S. cerevisiae rad50 strain growth inhibition; at 50.0 µM; hits give high values. The method, boiled down: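 Inhibition values express reduced yeast growth in compound-treated cultures relative to vehicle-treated controls.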
A short description of assay [2]: NCI Yeast Anticancer Drug Screen. Data for the mec2-1 strain (AID 157). The following applies: S. cerevisiae mec2-1 strain, at 50.0 µM, hits give high values. The method, boiled down:
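Vehicle-treated cultures served as reference for growth inhibition of compound-exposed mec2-1 yeast.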

Assay [3] can be described thus: NCI Yeast Anticancer Drug Screen. Data for the sgs1 mgt1 strain (AID 161).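 Also: 0% = growth of cultures given vehicle only.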 The following applies: S. cerevisiae sgs1 mgt1 strain, at 50.0 µM, hits give high values. In outline:
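Inhibition of yeast growth, normalised to vehicle-treated controls, is reported for a strain bearing genetic alterations in DNA damage repair.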

Assay [4] in a line: NCI Yeast Anticancer Drug Screen. Data for the cln2 rad14 strain (AID 165).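 Also: 0% = growth equal to vehicle treated cultures.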 The following applies: S. cerevisiae cln2 rad14 strain, at 50.0 µM, hits give high values. The method, boiled down:
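Each compound was tested on cln2 rad14 yeast. Inhibition of growth was calculated against vehicle-exposed controls.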

The nature of assay [5]: NCI Yeast Anticancer Drug Screen. Data for the bub3 strain (AID 167). The following applies: S. cerevisiae bub3 mutant strain, at 50.0 µM, hits give high values. In outline:
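Steps: expose the mutant yeast strain to compound; grow alongside vehicle-treated cultures; measure growth; express inhibition against the vehicle cultures.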

Assay [6] can be described thus: NCI Yeast Anticancer Drug Screen. Data for the mlh1 rad18 strain (AID 175). The following applies: S. cerevisiae mlh1 rad18 strain growth inhibition; at 50.0 µM; hits give high values. In outline:
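Vehicle-treated cultures served as the reference for growth inhibition in a yeast strain carrying DNA damage repair alterations exposed to each compound.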

Compounds without any hit were thinned out: in the full panel of roughly 79,000, 15% have a hit. Unmarked numbers belong to inactive results. Calls of active or inactive are those of the source. Rule as the data show it: active = growth inhibition above about 70%; inactive = the rest.

As for `CSc1ncnc2c1ncn2CC(=O)C1CCC2C3CCC4=CC(=O)CCC4(C)C3CCC12C` (stereo not given), the growth inhibition was 7% in assay [1]; -48.2% in assay [2]; -1.9% in assay [3]; -29.6% in assay [4]; -28.9% in assay [5]; 16.4% in assay [6].
With `NC(=Nc1ccccc1)c1ccc(Cl)cc1`, the growth inhibition was 66.2% in assay [1]; 96.5% (active) in assay [2]; 45.4% in assay [3]; 97.2% (active) in assay [4]; 98.6% (active) in assay [5]; 87.7% (active) in assay [6].
`Nc1cccc(CC(NC(=O)c2ccccc2)C(=O)O)c1` (stereo not given): the growth inhibition in assay [1] was -16.4%; in assay [2], 2.1%; in assay [3] it was 12.1%; in assay [4], -4.3%; in assay [5], 28.6%; in assay [6], -22.7%.
Turning to `Nc1ccccc1Sc1ccc(C(=O)O)cc1[N+](=O)[O-]`, the growth inhibition in assay [1] was 19.6%; in assay [2], 20.2%; in assay [3], 7.75%; in assay [4], -3.55%; in assay [5], 22.2%; in assay [6], -6.5%.
As to `CC(=O)Oc1ccccc1/C=C1\N=C(c2ccccc2)OC1=O`, the growth inhibition is -5.25% in assay [1]; 2.25% in assay [2]; 1.85% in assay [3]; -30.2% in assay [4]; -5.25% in assay [5]; -6.4% in assay [6].
For the compound `Nc1ccccc1C(F)(F)F`, the growth inhibition in assay [1] is 2.45%; in assay [2], 5.65%; in assay [3], 1.2%; in assay [4], 4.1%; in assay [5], 3.3%; in assay [6], 8.25%.
As to `CCOC(=O)C1=C(C)Oc2cc3c(cc2C1c1cc(OC)c(O)c(OC)c1)OCO3` (stereo not given), the growth inhibition in assay [1] is 33.8%; in assay [2], 1.65%; in assay [3], 38.5%; in assay [4] it was 9.75%; in assay [5], 27.4%; in assay [6], 50.5%.
In the case of `CCCCCCCCCC(=O)OC`, the growth inhibition in assay [1] is -24.1%; in assay [2], -16.9%; in assay [3], 8.4%; in assay [4], -12.8%; in assay [5], -0.25%; in assay [6] it was 6.2%.
Regarding `CSc1nc(-c2ccc(C)cc2)c(C#N)c(=O)[nH]1`, the growth inhibition in assay [1] was 6.25%; in assay [2], 4.9%; in assay [3], -9.45%; in assay [4], 24.2%; in assay [5], 0.4%; in assay [6] it was -55.9%.
On to `O=C(Nc1nc(C23CC4CC(CC(C4)C2)C3)cs1)c1cc2cc(Br)cc(Br)c2oc1=O`, for which the growth inhibition in assay [1] was -8.75%; in assay [2], -13.8%; in assay [3] it was 23.3%; in assay [4] it was 19.9%; in assay [5], -12.8%; in assay [6] it was -8.4%.
Regarding `O=[N+]([O-])c1cccc(/C=C/c2cc(N(CCO)CCO)c3ccccc3n2)c1`, the growth inhibition was 48.1% in assay [1]; 12.8% in assay [2]; 11.1% in assay [3]; 3.5% in assay [4]; -6.6% in assay [5]; 22.2% in assay [6].
In the case of `CC(C)=C(OC(=O)c1ccccc1)C(C)(CC(C)(C)C)C(C)(C)C` (stereo not given), the growth inhibition is 13.1% in assay [1]; -55.3% in assay [2]; -10.3% in assay [3]; -100% in assay [4]; -26.5% in assay [5]; 19.4% in assay [6].
For `COc1ccc(-n2c(C)c(COC(C)=O)c(COC(C)=O)c2C)cc1`, the growth inhibition in assay [1] is -5.4%; in assay [2] it was -18.2%; in assay [3], -0.55%; in assay [4] it was -2.8%; in assay [5], -7.55%; in assay [6], -55.2%.
With `O=C(O)/C(=C/c1ccc([N+](=O)[O-])cc1)c1ccc([N+](=O)[O-])cc1`, the growth inhibition was 6.9% in assay [1]; -4% in assay [2]; 2.05% in assay [3]; -35.4% in assay [4]; -1.7% in assay [5]; 1.55% in assay [6].
For the compound `Oc1ccc(Cl)cc1-c1cc(-c2ccccc2)nc(=S)[nH]1`, the growth inhibition in assay [1] was -12.7%; in assay [2], -34.8%; in assay [3], -17.6%; in assay [4] it was -0.2%; in assay [5], -1.3%; in assay [6], -3.6%.
Consider `c1csc(C2N3CCN(CC3)C(c3cccs3)N3CCN2CC3)c1` (stereo not given), for which the growth inhibition in assay [1] was -1.6%; in assay [2], -16.7%; in assay [3] it was 23.8%; in assay [4] it was 10.1%; in assay [5], -5.25%; in assay [6], 3.1%.
For the compound `N#Cc1cccc(N2C(=O)c3ccc(C(=O)c4ccc5c(c4)C(=O)N(c4cccc(C#N)c4)C5=O)cc3C2=O)c1`, the growth inhibition was -25.9% in assay [1]; -16.3% in assay [2]; -49.5% in assay [3]; 23.8% in assay [4]; -0.7% in assay [5]; -12.3% in assay [6].
Consider `CC(C)(O)C(C)(O)C#CC(C)(O)C(C)(C)O` (stereo not given), for which the growth inhibition in assay [1] was -2.65%; in assay [2] it was 1.2%; in assay [3], 1.3%; in assay [4], -15.2%; in assay [5], 2.5%; in assay [6] it was 6.75%.
Consider `Cc1ccc(N2C(=O)CS/C2=C(\C#N)c2nc3ccccc3[nH]2)cc1`, for which the growth inhibition in assay [1] was -78.5%; in assay [2], -62%; in assay [3], -66.1%; in assay [4], -57.9%; in assay [5], -76.8%; in assay [6], -40.2%.
With `CSC(=NCCN=C(NS(=O)(=O)c1ccc(Cl)cc1)SC)NS(=O)(=O)c1ccc(Cl)cc1`, the growth inhibition was 5.95% in assay [1]; -5.3% in assay [2]; 7.15% in assay [3]; 1.5% in assay [4]; 4.15% in assay [5]; 5.8% in assay [6].

(Values after PubChem BioAssay (NCI).)
